Usually Inhibition stands for the drop in the measured response relative to a control, in per cent. Lower therefore signals little suppression.

SMILES strings stand for the structures.

Common to all, as to format: functional
Test [1] concerns Plasmodium falciparum. Briefly: GSK_TCMDC: Inhibition of Plasmodium falciparum 3D7 in whole red blood cells, using parasite LDH activity as an index of growth. Test compounds present at 2uM.
In test [2] the test system is Plasmodium falciparum. Briefly: GSK_TCMDC: Inhibition of Plasmodium falciparum Dd2 in whole red blood cells, using parasite LDH activity as an index of growth. Test compounds present at 2uM.
The test system of test [3] is HepG2. Description: GSK_TCMDC: Percent inhibition of human HepG2 cell line. Test compounds present at 10uM.

In the case of `Cc1[nH]c2ccccc2c1CC1CCN(CC2CCN(C(=O)/C=C/c3ccc(Cl)c(Cl)c3)CC2)CC1`, the Inhibition is 92% in test [1], 14% in test [2] and 34% in test [3].
Taken in the same sequence, the figures for `CCN1CCC(N(Cc2ccc(-c3ccc(C(F)(F)F)cc3)o2)C(=O)Cn2c(CCc3cccc(F)c3F)nc(=O)c3ccccc32)CC1.O=C(O)C(O)C(O)C(=O)O` were 91%, 88% and 45%.
Regarding `Fc1ccc(C=NN=c2cc[nH]c3ccc(C(F)(F)F)cc23)cc1`, the Inhibition in test [1] is recorded as 90%; in test [2], 6%; in test [3], 22%.
The like results for `Cc1ccc(S(=O)(=O)NC2CCN(CCNC(=O)Nc3cc(C)nc4ccccc34)C2)cc1` (stereo not given) were, in that order, 97%, 42% and 0%.
For `Cc1ccc2[nH]c3ccccc3c(=O)c2c1`, the Inhibition in test [1] came to 93%; in test [2], 74%; in test [3], 0%.
On to `O=C(N[C@@H](CC1CCCCC1)C(=O)NCCc1ccc(Cl)c(Cl)c1)c1ccc(O)c(-c2ccc(Cl)c(Cl)c2)c1`, for which the Inhibition is 100% in test [1], 99% in test [2] and 0% in test [3].
On to `O=C(/C=C/c1ccc(-c2ccccc2)cc1)NCCCCCN1CCC(c2c[nH]c3ccccc23)CC1`, for which the Inhibition in test [1] stood at 97%; in test [2], 23%; in test [3] it was 91%.
Consider `O=C(Nc1ccc(CN2CCCCC2)cc1)c1ccc(COc2ccc([N+](=O)[O-])cc2)o1`, for which the Inhibition in test [1] is given as 86%; in test [2] it was 0%; in test [3] it was 12%.
`CCn1cc2c3c(cc(C(=O)N[C@@H](Cc4ccccc4)[C@H](O)CNCc4cccc(OC)c4)cc31)N(C)S(=O)(=O)CC2`: the Inhibition in test [1] worked out at 99%; in test [2], 97%; in test [3], 0%.
For the molecule `c1ccc(CN2CCN(c3cc(-c4cncc(-c5ccccc5)c4)nc(-c4ccccc4)n3)CC2)cc1`, the Inhibition in test [1] was 88%; in test [2] it was 12%; in test [3], 9%.
As to `COc1ccc(C(=O)C2CC2CN(C)CC(O)c2cc(C)c(OC)cc2C)cc1.O=C(O)C(F)(F)F` (stereo not given), the Inhibition amounted to 90% in test [1], 77% in test [2] and 8% in test [3].
As for `CN1CCN(c2cc(NC(=O)Nc3ccc(-c4ccncc4)c(Cl)c3)ccc2Br)CC1`, the values for the Inhibition in test [1], in test [2] and in test [3] were 100%, 99% and 23%, respectively.
With `Cc1ccc(O)cc1Nc1ccnc2cc(-c3ccccn3)ccc12.Cl` [GW440139A], the figures for the Inhibition in test [1], in test [2] and in test [3] were 97%, 98% and 6%, respectively.
For `Cc1noc(NC(=O)c2sc3ccccc3c2O)c1C`, the figures for the Inhibition in test [1], in test [2] and in test [3] were 90%, 50% and 0%, respectively.
Taken in the same sequence, the figures for `C(=N\Nc1nccc2sc(-c3cccnc3)cc12)/c1ccncc1` were 100%, 94% and 65%.
As to `Fc1ccc2c(NN=Cc3ccccc3F)ccnc2c1`, the Inhibition in test [1] is 100%; in test [2] it was 99%; in test [3] it was 10%.
Taken in the same sequence, the figures for `O=C(Nc1ccc(N2CCN(Cc3ccccc3)CC2)cc1)c1cccs1.O=C(O)C(F)(F)F` were 87%, 86% and 0%.
With `CC(=O)Nc1ccc(C(=O)Nc2ccc(-c3cccc(-c4nc5cc(F)ccc5[nH]4)c3)cc2)cn1`, the results for the Inhibition in test [1], in test [2] and in test [3] were 100%, 84% and 13%, respectively.
`COCCNCc1cccc(-c2cccc(CNC3CCN(Cc4ccccc4)CC3)c2)c1.O=C(O)C(F)(F)F`: the Inhibition was determined as 100% in test [1], 99% in test [2] and 28% in test [3].
Taken in the same sequence, the figures for `CC1(C)CCC(C)(C)c2c1ccc(C1CCN(CCCCNC(=O)c3ccc(-c4ccc(C#N)cc4)cc3)CC1)c2OCC(N)=O` were 100%, 100% and 99%.
Taken in the same sequence, the figures for `Cc1cc(N[C@@H](Cc2ccccc2)C(=O)NCc2cccs2)nc(NCCc2ccccc2)n1.O=C(O)C(F)(F)F` were 92%, 61% and 6%.
For the molecule `CC(=O)Nc1ccc(S(=O)(=O)Nc2ccc(Nc3nc(C)cc(N(C)C)n3)cc2)cc1`, the Inhibition is on record as 100% in test [1], 22% in test [2] and 0% in test [3].
Turning to `CCN(CC)CCN(Cc1ccc(-c2ccc(C(F)(F)F)cc2)cc1)C(=O)Cn1c(CCc2cccc(C#N)c2)nc(=O)c2ccccc21.O=C(O)C(O)C(O)C(=O)O`, the Inhibition in test [1] is 100%; in test [2], 47%; in test [3], 36%.
Consider `CCC1CN2CCc3c([nH]c4ccccc34)C2CC1CC1=NCCc2c1[nH]c1ccccc21.Cl` (stereo not given), for which the Inhibition stood at 100% in test [1], 47% in test [2] and 20% in test [3].
In the case of `COc1ccc(CN(C)CCOc2ccc(NC(=O)c3cccc4c(=O)cc(-c5ccccc5)[nH]c34)cc2)cc1OC`, the Inhibition in test [1] amounted to 98%; in test [2] it was 44%; in test [3], 13%.
Take `CCOC(=O)CCCc1cc(NC2CCN(C)CC2)nc(Nc2ccc(C)cc2)n1`: the Inhibition in test [1] amounted to 90%; in test [2] it was 12%; in test [3], 35%.
For `O=C(/C=N/O)Nc1ccccc1[N+](=O)[O-]`, the results for the Inhibition in test [1], in test [2] and in test [3] were 99%, 0% and 0%, respectively.
For `NC(=O)c1cnc2ccc(-c3cncs3)cc2c1Nc1ccc(F)c(Cl)c1`, the values for the Inhibition in test [1], in test [2] and in test [3] were 97%, 99% and 3%, respectively.
On to `Cl.N=c1n(CCN2CCCCC2)c2ccccc2n1CC(O)c1cccc(Br)c1` (stereo not given), for which the Inhibition came to 86% in test [1], 33% in test [2] and 25% in test [3].
As for `CCN(CC)CCN(Cc1ccc(-c2ccc(C(F)(F)F)cc2)cc1)C(=O)Cn1c(CCc2cccc(F)c2F)nc(=O)c2cc(C)ccc21.O=C(O)C(O)C(O)C(=O)O`, the figures for the Inhibition in test [1], in test [2] and in test [3] were 95%, 43% and 19%, respectively.
